Holding throughout (assay type): functional
Experiment [1] deals with Solute carrier family 2, facilitated glucose transporter member 1 (Homo sapiens) (UniProt P11166). Briefly: ST_JUDE_LEISH: Cytotoxicity at 2uM final concentration against transgenic Leishmania Mexicana promastigotes LmGLUT1 that are glucose transport deficient and complemented with the human glucose transporter GLUT1. Activity is measured by DNA content using SYBR green in vitro.

Experiment [2] has as its target Hexose transporter 1 (Plasmodium falciparum) (UniProt O97467). Briefly: ST_JUDE_LEISH: Cytotoxicity at 2uM final concentration against transgenic Leishmania Mexicana promastigotes LmPfHT that are glucose transport deficient and complemented with the Plasmodium falciparum hexose transporter. Activity is measured by DNA content using SYBR green in vitro.
Experiment [3] has as its target Glucose transporter (Leishmania mexicana) (UniProt O61059). Briefly: ST_JUDE_LEISH: Cytotoxicity at 2uM final concentration against transgenic Leishmania Mexicana promastigotes LmGT2 that are glucose transport deficient and complemented with the L. Mexicana glucose transporter 2. Activity is measured by DNA content using SYBR green in vitro.

Chain of Solute carrier family 2, facilitated glucose transporter member 1 (Homo sapiens) (P11166 whole entry): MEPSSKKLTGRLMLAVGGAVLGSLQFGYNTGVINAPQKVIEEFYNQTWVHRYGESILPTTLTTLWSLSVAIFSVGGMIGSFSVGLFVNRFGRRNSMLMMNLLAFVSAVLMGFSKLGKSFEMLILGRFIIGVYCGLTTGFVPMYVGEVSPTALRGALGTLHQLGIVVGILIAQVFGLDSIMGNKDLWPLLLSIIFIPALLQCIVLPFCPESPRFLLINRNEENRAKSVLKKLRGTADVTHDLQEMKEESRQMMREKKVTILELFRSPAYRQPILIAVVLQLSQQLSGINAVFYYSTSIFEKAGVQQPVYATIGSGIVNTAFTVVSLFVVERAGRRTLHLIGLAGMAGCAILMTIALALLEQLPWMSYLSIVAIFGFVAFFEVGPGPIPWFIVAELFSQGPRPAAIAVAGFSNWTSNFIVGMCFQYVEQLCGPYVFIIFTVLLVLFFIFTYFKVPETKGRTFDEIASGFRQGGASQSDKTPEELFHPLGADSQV

In general, inhibition refers to the relative decrease from the control value, in per cent. As to `FC(F)(F)c1ccc2[nH]c(-c3ccc(-c4cccc(CNCCc5ccncc5)c4)s3)nc2c1`, the inhibition was found to be 0.52% in experiment [1], 1.67% in experiment [2] and 5.33% in experiment [3].

On to `CN1CCN(c2ccnc3ccc(NC(=O)c4ccc(Cl)c(Cl)c4)cc23)CC1`, for which the inhibition in experiment [1] is -1.88%; in experiment [2], 0.68%; in experiment [3], 0.97%.

On to `CCOc1ccc(/C=C/C(=O)Nc2cccc3c2CCN(C)C3)cc1`, for which the inhibition was 8.24% in experiment [1], 7.2% in experiment [2] and 6.27% in experiment [3].

For `CCOc1ccc(CCCON2C(=N)N=C(N)NC2(C)C)cc1`, the inhibition in experiment [1] is 9.39%; in experiment [2], 10.4%; in experiment [3] it was 9.73%.

For `N#Cc1ccc(N(CCOC(=O)c2ccc(Br)s2)Cc2ccccc2C(F)(F)F)cc1C(F)(F)F`, the inhibition in experiment [1] was determined as 1.7%; in experiment [2], 4.9%; in experiment [3], 3.28%.

With `Clc1cccc(CNC2CCN(CC3CCCCC3)CC2)c1`, the values for the inhibition in experiment [1], in experiment [2] and in experiment [3] were 4.03%, 4.11% and 6.03%, respectively.

With `COc1ccc2c(NN=Cc3ccc(Cl)cc3)ccnc2c1`, the inhibition came to 3.12% in experiment [1], 2.42% in experiment [2] and 4.63% in experiment [3].

Take `O=S(=O)(NCCN1CCCC1)c1cccc(-c2ccccc2CNC2Cc3ccccc3C2)c1`: the values for the inhibition in experiment [1], in experiment [2] and in experiment [3] were 60.1%, 16% and 10.6%, respectively.

For the compound `FC(F)(F)c1cc(CNCCCNc2nc3ccncc3[nH]2)ccc1Cl`, the values for the inhibition in experiment [1], in experiment [2] and in experiment [3] were 1.9%, 1.51% and 0.35%, respectively.

As to `Nc1nc(N)c2c(Cc3ccc(Br)cc3)cccc2n1`, the inhibition in experiment [1] was 2.61%; in experiment [2], 4.39%; in experiment [3], 3.75%.

For the compound `O=C1COc2ccc(CNC3CCC(O)(CCc4ccnc5cc6c(cc45)OCCO6)CC3)nc2N1` (stereo not drawn), the inhibition in experiment [1] is 3.59%; in experiment [2], 3.14%; in experiment [3], 2.8%.

`CC1(C)CC(=O)c2c(O)cc(OCc3ccncc3)cc2O1`: the figures for the inhibition in experiment [1], in experiment [2] and in experiment [3] were 2.92%, 0.56% and 0.66%, respectively.

As to `COc1cc(CNC[C@@H](O)[C@H](Cc2ccccc2)NC(=O)c2cc(C3CCCC3)cc(N3CCCS3(=O)=O)c2)cc(OC)c1`, the inhibition was determined as 4.36% in experiment [1], 3.83% in experiment [2] and 4.45% in experiment [3].

For the compound `CN(C)CCOc1ccc(-n2c(-c3nonc3N)nc3cncc(-c4ccc(F)cc4)c32)cc1`, the inhibition amounted to 3.17% in experiment [1], 3.94% in experiment [2] and 2.52% in experiment [3].

For the compound `Cc1c(C)n(C2CCCC2)c2ncnc(OC3CCN(CC(=O)NCC4CC4)CC3)c12`, the inhibition in experiment [1] worked out at 7.05%; in experiment [2] it was 5.47%; in experiment [3], 2.01%.

As for `CCOC(=O)c1nc(-c2cccnc2)[nH]c1NC(=S)NCc1ccccc1`, the inhibition worked out at 1.58% in experiment [1], 0.92% in experiment [2] and 3.75% in experiment [3].

For `O=C(Nc1cccc(-c2nc3ccccc3[nH]2)c1)c1ccc(-c2cccc([N+](=O)[O-])c2)o1`, the inhibition in experiment [1] stood at 4.88%; in experiment [2], 5.59%; in experiment [3], 7.27%.

Take `CCCCC(=O)Nc1nc2ccc([N+](=O)[O-])cc2s1`: the inhibition in experiment [1] was 1.98%; in experiment [2], 2.81%; in experiment [3], -0.58%.

As for `Cc1ccc(-n2c(Cc3cccc4ccccc34)nnc2SCCC#N)c(C)c1`, the inhibition in experiment [1] is 5.99%; in experiment [2], 5.29%; in experiment [3], 8.9%.

On to `CC(=O)Nc1cccc(C(=O)Nc2cccc(-c3csc(-c4nc5ccccc5[nH]4)c3)c2)c1`, for which the results for the inhibition in experiment [1], in experiment [2] and in experiment [3] were 4.93%, 2.83% and 3.14%, respectively.

In the case of `Cc1cccc2nc(-c3ccc(-c4cccc(NC(=O)C(=O)c5cccn5C)c4)cc3)[nH]c12`, the values for the inhibition in experiment [1], in experiment [2] and in experiment [3] were 4.58%, 2.19% and 2.29%, respectively.

As for `CCOC(=O)CC[C@@H](NC(=O)c1ccc(NCc2ccc3ccc4nc(C)[nH]c(=O)c4c3c2)cc1F)C(=O)N[C@@H](Cc1c[nH]c2ccccc12)C(=O)OCC`, the inhibition worked out at 1.56% in experiment [1], 1.89% in experiment [2] and 3.35% in experiment [3].

With `Cc1cc2c(cc1C(F)(F)F)N(C(=O)Nc1cc(OCCN(C(C)C)C(C)C)cc(C(F)(F)F)c1)CC2`, the inhibition was 10.4% in experiment [1], 9.23% in experiment [2] and 6.19% in experiment [3].

On to `Cc1cccc2nc(-c3ccc(-c4cccc(CNCC5CCCO5)c4)cc3)[nH]c12` (stereo not drawn), for which the inhibition amounted to 12.7% in experiment [1], 10.1% in experiment [2] and 8.96% in experiment [3].

Take `Cc1cc(N(C)C)nc(Nc2ccc(NC(=O)c3c(F)cccc3F)cc2)n1`: the inhibition in experiment [1] is 6.1%; in experiment [2] it was 6.29%; in experiment [3], -2.85%.

For `O=C(Nc1ccc(Cn2nc(Cl)c(N3CCCNCC3)cc2=O)cc1)Nc1ccc(-c2ccccc2)cc1`, the inhibition stood at 19.7% in experiment [1], 15.5% in experiment [2] and 16.6% in experiment [3].

On to `CCCCN(Cc1cc(Cl)c(OC)c(OC)c1)c1ccc(C(O)(C(F)(F)F)C(F)(F)F)cc1`, for which the inhibition in experiment [1] is 1.29%; in experiment [2], 4.14%; in experiment [3], -0.33%.

In the case of `O=C(Nc1cccc(CN2CCCN(CC3CC3)CC2)c1)c1ccc(-c2ccccc2)cc1`, the inhibition is 3.62% in experiment [1], 4.69% in experiment [2] and -0.4% in experiment [3].

With `COc1cc(Cc2cnc(N)nc2N)cc(OCCCCc2nnn[nH]2)c1OC`, the inhibition in experiment [1] was -0.47%; in experiment [2] it was 1.16%; in experiment [3], -0.95%.

In the case of `CC(C)N(C(=O)CSc1nc2cc(Cl)ccc2c(=O)n1Cc1ccccc1)C(C)C`, the inhibition in experiment [1] came to 0.98%; in experiment [2], 2.14%; in experiment [3], 0.05%.

On to `CCc1c[nH]c2c(N(c3ccccc3)S(C)(=O)=O)cc(C(=O)N[C@@H](Cc3ccccc3)[C@H](O)CNCc3cccc(C(F)(F)F)c3)cc12`, for which the inhibition in experiment [1] was 1.52%; in experiment [2], 1.54%; in experiment [3] it was -2.38%.

As for `Cc1cc(N[C@@H](Cc2ccccc2)C(=O)NCCOc2ccccc2)nc(NCC2CCCCC2)n1`, the inhibition in experiment [1] amounted to 6%; in experiment [2], 6.54%; in experiment [3], 0.5%.

As for `CCOc1ccc2[nH]c(C)cc(=NN=Cc3ccccc3F)c2c1`, the inhibition is 4% in experiment [1], 4.47% in experiment [2] and 3.86% in experiment [3].

On to `COc1ccc2ncc(F)c(CCN3CCC(CNCc4cccc5c4OCO5)CC3)c2n1`, for which the inhibition in experiment [1] came to 2.01%; in experiment [2], 1.39%; in experiment [3], 3.27%.

On to `Nc1nc(N)c(-c2ccccc2)c(=O)[nH]1`, for which the values for the inhibition in experiment [1], in experiment [2] and in experiment [3] were 4.51%, 3.54% and 1.16%, respectively.

On to `COc1ccc2cc(C=NNc3nc4ccccc4[nH]3)c(Cl)nc2c1`, for which the inhibition in experiment [1] was -0.3%; in experiment [2] it was 0.04%; in experiment [3] it was 1.79%.

These data come from ChEMBL document CHEMBL3433997, “St. Jude Leishmania screening dataset” (2016).
